A short description of experiment [1]: APR_HepG2_NuclearSize_72hr: Apredica 72-hour HepG2 Assay for Nuclear Size (AID 2282925). The conditions noted are these: high-content imaging, actives raise or lower the signal. In a few lines: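 Nuclear size was read by high-content imaging of Hoechst 33342 stain after formaldehyde fixation. Compounds ran 72 h on HepG2 at 0.39 to 200 uM, with final DMSO 0.5% v/v. Curves fitted both directions relative to DMSO control.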

Experiment [2] can be described thus: ATG_CRE_CIS: Attagene CIS-FACTORIAL HepG2 Assay for human cAMP Responsive Element (CRE) binding protein 3 (AID 2282926). As to conditions: HepG2 CRE cis-reporter, Attagene multiplexed mRNA; actives raise or lower the signal. In a few lines: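 Liver-derived HepG2, transfected with a CRE-containing reporter panel, exposed 24 h; transcript levels sized and quantified by capillary electrophoresis of labelled amplicons; signal changes either way referenced to vehicle.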

Experiment [3] concerns the target CCAAT/enhancer-binding protein beta (Homo sapiens) (UniProt P17676). The experiment in a line: ATG_C_EBP_CIS: Attagene CIS-FACTORIAL HepG2 Assay for human CCAAT/Enhancer Binding Protein (C/EBP) beta (AID 2282927). As to conditions: HepG2 Attagene cis-factorial transcription factor reporter; actives raise or lower the signal. In a few lines: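 Endogenous C/EBPb-driven reporter transcripts measured in transfected human HepG2 cells at 24 h via RT-PCR and capillary electrophoresis of labelled fragments. Activity fitted in both directions relative to DMSO baseline.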

Experiment [4] can be described thus: ATG_CMV_CIS: Attagene CIS-FACTORIAL HepG2 Assay for human CMV (Internal Marker) (AID 2282928).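 Also: endpoint acts as a background internal control marker rather than a target.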 The conditions noted are these: HepG2 CMV promoter reporter, transcription factor profiling; actives raise or lower the signal. In a few lines: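 24 h chemical treatment, HepG2 with transient multi-reporter transfection; RNA → oligo(dT) RT → PCR → 6-FAM extension → HpaI digest → CE fluorescence. Bidirectional fit, DMSO negative control.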

Experiment [5] can be described thus: ATG_DR4_LXR_CIS: Attagene CIS-FACTORIAL HepG2 Assay for human Liver X Receptor (LXR), DR4 submotif (AID 2282929). As to conditions: HepG2 Attagene DR4 cis-reporter, mRNA transcription; actives raise or lower the signal. In a few lines: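 HepG2 cells were transiently transfected with multiple cis-regulated reporter units and dosed for 24 hours. The DR4 reporter mRNA was quantified by RT-PCR, 6-FAM labelling and capillary electrophoresis. Bidirectional fits used DMSO as baseline.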

For experiment [6], the target named is Aryl hydrocarbon receptor (Homo sapiens) (UniProt P35869). The experiment in a line: ATG_Ahr_CIS: Attagene CIS-FACTORIAL HepG2 Assay for human Aryl Hydrocarbon Receptor (Ahr) (AID 2282930). The conditions noted are these: HepG2 AhR cis-factorial reporter transcription; actives raise or lower the signal. The method in brief:
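Reporter mRNA levels, quantified by RT-PCR and fluorescent capillary electrophoresis, reflect endogenous AhR transcriptional activity in HepG2 cells carrying transfected cis-promoter reporter constructs. Readout at 24 h post-dose; gain or loss fitted against DMSO baseline.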

A short description of experiment [7]: ATG_AP_1_CIS: Attagene CIS-FACTORIAL HepG2 Assay for human Activator Protein 1 (AP-1) (AID 2282931). As to conditions: HepG2 Attagene cis-factorial AP-1 reporter mRNA; actives raise or lower the signal. The method in brief: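 HepG2 cells transiently transfected with cis-element-driven reporter transcription units, dosed for 24 hours. Reporter mRNA measured by RT-PCR, 6-FAM labelling, HpaI digestion and capillary electrophoresis. Bidirectional fitting against DMSO baseline.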

The nature of experiment [8]: ATG_AP_2_CIS: Attagene CIS-FACTORIAL HepG2 Assay for human Activator Protein 2 (AP-2) (AID 2282932). The conditions noted are these: HepG2 AP-2 cis-reporter, Attagene transcription factor profiling; actives raise or lower the signal. In a few lines:
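Endogenous transcription factor activity is reported through transfected multiplex reporter constructs in HepG2, after 24 h of compound exposure. Transcripts were quantified by RT-PCR and capillary electrophoresis of fluorescent fragments. Bidirectional fit against DMSO.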

A short description of experiment [9]: ATG_BRE_CIS: Attagene CIS-FACTORIAL HepG2 Assay for human Bone Morphogenetic Protein (BMP) Response Element (BRE) (AID 2282933). As to conditions: HepG2 BMP response element reporter, Attagene transcription factor profiling; actives raise or lower the signal. In a few lines: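 Endogenous transcription factor activity at a BMP response element was monitored in transfected HepG2 cells 24 h after dosing. Fluorescent RT-PCR products were resolved by capillary electrophoresis, and activity was fitted in both directions versus DMSO.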

Experiment [10] concerns the target Transcription factor E2F1 (Homo sapiens) (UniProt Q01094). The experiment in a line: ATG_E2F_CIS: Attagene CIS-FACTORIAL HepG2 Assay for human E2F Transcription Factor 1 (AID 2282935). The conditions noted are these: HepG2 Attagene cis-reporter, E2F reporter RNA transcripts; actives raise or lower the signal. The method in brief: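 Gain or loss of reporter transcript, fitted against DMSO, reflects E2F1-driven transcription. Transiently transfected HepG2 dosed 24 h before RNA isolation. Quantified by fluorescent RT-PCR products separated by capillary electrophoresis.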

Experiment [11] can be described thus: ATG_E_Box_CIS: Attagene CIS-FACTORIAL HepG2 Assay for human Enhancer Box (E-box) (AID 2282936). The conditions noted are these: HepG2 E-box cis-reporter transcription, actives raise or lower the signal. In a few lines: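 E-box-driven reporter transcripts measured in transiently transfected HepG2 after 24 h exposure: RNA reverse-transcribed, PCR-amplified, fluorescently labelled, digested and resolved by capillary electrophoresis. Gain or loss relative to DMSO.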

Experiment [12] can be described thus: ATG_M_61_CIS: Attagene CIS-FACTORIAL HepG2 Assay for M61 Transcription Factor (Internal Marker) (AID 2282937). The conditions noted are these: HepG2 Attagene CIS-FACTORIAL M61 internal marker reporter; actives raise or lower the signal. In a few lines: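 HepG2 cells transiently transfected with multiplexed cis-promoter reporter units reporting endogenous transcription factor activity, measured 24 h after dosing. Reporter mRNA quantified by RT-PCR and capillary electrophoresis; bidirectional fit against DMSO baseline.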

Experiment [13] in a line: ATG_EGR_CIS: Attagene CIS-FACTORIAL HepG2 Assay for human Early Growth Response 1 (EGR1) (AID 2282938). The conditions noted are these: HepG2 Attagene CIS-FACTORIAL EGR reporter mRNA; actives raise or lower the signal. In a few lines: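 HepG2 cells transiently transfected with cis-element-driven multiplexed reporter units, dosed for 24 h. EGR1-element reporter mRNA quantified by RT-PCR, 6-FAM labelling, HpaI digestion and capillary electrophoresis; bidirectional fit versus DMSO.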

Experiment [14] is described as follows: ATG_M_19_CIS: Attagene CIS-FACTORIAL HepG2 Assay for M19 Transcription Factor (Internal Marker) (AID 2282939). As to conditions: HepG2 Attagene CIS-FACTORIAL M19 internal marker reporter; actives raise or lower the signal. In a few lines:
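Background-control endpoint from a multiplexed HepG2 reporter panel. Cells carrying cis-regulated reporter constructs are treated 24 h, then reporter transcripts are amplified, fluorescently labelled and sized by capillary electrophoresis. DMSO defines baseline.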

Experiment [15] can be described thus: ATG_ERE_CIS: Attagene CIS-FACTORIAL HepG2 Assay for Estrogen Response Element (ERE) (AID 2282940). The conditions noted are these: HepG2 ERE cis-reporter, Attagene RNA transcript; actives raise or lower the signal. The method in brief:
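Cells used were human hepatoma HepG2, transfected with multiple reporter transcription units under cis-regulatory promoters. Reporter mRNA, read 24 h post-dosing via fluorescent RT-PCR products on capillary electrophoresis, was fitted bidirectionally relative to DMSO.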

A short description of experiment [16]: ATG_Ets_CIS: Attagene CIS-FACTORIAL HepG2 Assay for human Erythroblast Transformation Specific (ETS) (AID 2282941). As to conditions: HepG2 ETS cis-reporter transcription, actives raise or lower the signal. The method in brief: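 Cis-regulated reporter mRNA induction in HepG2 (transient transfection), 24 h exposure, RT-PCR plus capillary electrophoresis detection; DMSO serves as negative control and baseline.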

Experiment [17] deals with Hepatocyte nuclear factor 3-beta (Homo sapiens) (UniProt Q9Y261). The experiment in a line: ATG_FoxA2_CIS: Attagene CIS-FACTORIAL HepG2 Assay for human Forkhead box A2 (FOXA2) (AID 2282942). As to conditions: HepG2 cis-reporter transcription factor activity, 24 h; actives raise or lower the signal. The method in brief:
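HepG2 transiently transfected with a multiplexed cis-promoter reporter library read endogenous FOXA2 activity. After 24 h compound exposure, reporter mRNA was quantified by RT-PCR, HpaI digestion and capillary electrophoresis. Bidirectional fit against DMSO.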

The nature of experiment [18]: ATG_FoxO_CIS: Attagene CIS-FACTORIAL HepG2 Assay for human Forkhead box O (FoxO) (AID 2282943). The conditions noted are these: HepG2 Attagene cis-reporter, FoxO element, mRNA; actives raise or lower the signal. The method in brief: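 Endogenous transcription factor activity read from multiplexed cis-promoter reporter transcripts in transiently transfected HepG2, 24 h after dosing. Reporter RNA measured via RT-PCR plus capillary electrophoresis of FAM-labeled products; gain or loss relative to DMSO.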

A short description of experiment [19]: ATG_GATA_CIS: Attagene CIS-FACTORIAL HepG2 Assay for human GATA Binding Protein (AID 2282944). As to conditions: HepG2 GATA cis-element reporter, Attagene multiplex mRNA; actives raise or lower the signal. The method in brief:
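Endogenous transcription factor activity was captured through cis-promoter-driven reporters in transfected HepG2 cells. After 24 h exposure, reporter transcripts were quantified by RT-PCR with fluorescent capillary electrophoresis, and responses fitted both directions against DMSO.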

Activity calls are given as the source filed them. The calls were made as follows: active = hit-call score of the fitted dose curve at least 0.9, where 1 is the maximum; inactive = score below 0.9.

Sequence of CCAAT/enhancer-binding protein beta (Homo sapiens) (P17676 whole entry, looked up, the tested form may be a part): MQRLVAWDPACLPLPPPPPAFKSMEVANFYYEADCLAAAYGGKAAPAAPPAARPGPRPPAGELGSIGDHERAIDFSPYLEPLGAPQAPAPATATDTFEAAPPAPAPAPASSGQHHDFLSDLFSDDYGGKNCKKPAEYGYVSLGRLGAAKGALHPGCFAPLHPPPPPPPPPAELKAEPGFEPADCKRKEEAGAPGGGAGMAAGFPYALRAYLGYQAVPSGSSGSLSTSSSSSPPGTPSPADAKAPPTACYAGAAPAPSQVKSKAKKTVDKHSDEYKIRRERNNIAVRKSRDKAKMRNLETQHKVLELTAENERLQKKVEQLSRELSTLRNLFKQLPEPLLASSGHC
Sequence of Transcription factor E2F1 (Homo sapiens) (Q01094 whole entry, looked up): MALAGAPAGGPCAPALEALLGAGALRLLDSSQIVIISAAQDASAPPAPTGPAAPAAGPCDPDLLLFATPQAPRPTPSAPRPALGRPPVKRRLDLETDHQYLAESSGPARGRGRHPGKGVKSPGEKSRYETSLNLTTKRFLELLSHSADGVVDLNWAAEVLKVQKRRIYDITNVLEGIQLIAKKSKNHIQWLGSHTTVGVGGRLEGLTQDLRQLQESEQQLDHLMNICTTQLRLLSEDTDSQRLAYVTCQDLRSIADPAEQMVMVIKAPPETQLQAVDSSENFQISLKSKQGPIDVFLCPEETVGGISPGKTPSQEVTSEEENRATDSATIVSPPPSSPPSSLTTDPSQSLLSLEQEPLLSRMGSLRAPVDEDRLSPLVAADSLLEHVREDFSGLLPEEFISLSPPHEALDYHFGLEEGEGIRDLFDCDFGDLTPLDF
Sequence of Aryl hydrocarbon receptor (Homo sapiens) (P35869 whole entry, looked up): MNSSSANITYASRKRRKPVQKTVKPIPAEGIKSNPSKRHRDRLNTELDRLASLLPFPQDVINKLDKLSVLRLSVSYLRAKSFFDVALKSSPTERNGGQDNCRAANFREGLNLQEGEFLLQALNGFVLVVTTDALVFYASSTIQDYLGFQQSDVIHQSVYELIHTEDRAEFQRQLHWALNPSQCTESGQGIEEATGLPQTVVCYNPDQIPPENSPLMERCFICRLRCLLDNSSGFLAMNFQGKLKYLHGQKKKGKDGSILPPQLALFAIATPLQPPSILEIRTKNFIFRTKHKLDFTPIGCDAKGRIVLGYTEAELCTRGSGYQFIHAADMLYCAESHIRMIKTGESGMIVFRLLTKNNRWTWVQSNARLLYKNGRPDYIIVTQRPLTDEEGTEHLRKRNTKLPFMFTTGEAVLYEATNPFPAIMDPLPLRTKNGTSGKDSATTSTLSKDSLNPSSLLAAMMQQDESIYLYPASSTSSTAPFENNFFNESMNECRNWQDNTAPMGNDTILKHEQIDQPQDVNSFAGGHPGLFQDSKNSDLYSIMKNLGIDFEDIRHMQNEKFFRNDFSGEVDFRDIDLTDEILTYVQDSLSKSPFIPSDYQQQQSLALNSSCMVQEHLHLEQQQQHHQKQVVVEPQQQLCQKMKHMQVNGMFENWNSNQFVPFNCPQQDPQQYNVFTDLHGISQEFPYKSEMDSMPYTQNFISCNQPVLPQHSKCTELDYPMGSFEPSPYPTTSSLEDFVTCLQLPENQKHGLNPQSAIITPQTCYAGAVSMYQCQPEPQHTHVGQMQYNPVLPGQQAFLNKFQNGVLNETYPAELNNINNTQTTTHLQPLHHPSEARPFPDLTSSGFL
Sequence of Hepatocyte nuclear factor 3-beta (Homo sapiens) (Q9Y261 whole entry, looked up): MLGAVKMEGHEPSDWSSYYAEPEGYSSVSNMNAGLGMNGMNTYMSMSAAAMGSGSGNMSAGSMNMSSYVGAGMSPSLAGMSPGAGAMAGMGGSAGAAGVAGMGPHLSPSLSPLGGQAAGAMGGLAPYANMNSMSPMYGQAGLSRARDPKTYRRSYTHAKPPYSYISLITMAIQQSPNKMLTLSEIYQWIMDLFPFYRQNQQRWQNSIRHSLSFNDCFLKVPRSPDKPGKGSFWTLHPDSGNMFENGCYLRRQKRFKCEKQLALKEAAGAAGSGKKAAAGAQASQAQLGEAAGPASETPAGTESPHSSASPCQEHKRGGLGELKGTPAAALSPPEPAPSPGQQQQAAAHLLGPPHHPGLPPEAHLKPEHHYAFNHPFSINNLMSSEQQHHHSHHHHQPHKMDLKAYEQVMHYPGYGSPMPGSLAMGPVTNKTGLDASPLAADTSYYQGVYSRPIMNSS

Turning to `COc1cc(S(=O)(=O)O)c(C)cc1N=Nc1c(O)ccc2cc(S(=O)(=O)O)ccc12`, the call in [1], in experiment [2], in experiment [3], in experiment [4], in experiment [5] and in [6] was inactive. Also, the compound was classed as inactive in experiment [7], in experiment [8], in experiment [9], in [10], in experiment [11] and in experiment [12]. For the same compound, the compound was classed as inactive in experiment [13], in experiment [14], in experiment [15], in experiment [16], in [17] and in experiment [18]. Moreover, the call in experiment [19] was inactive.
Turning to `CC(=O)OC/C=C(\C)CCC=C(C)C`, the compound was called inactive in [1], in experiment [2], in experiment [3], in experiment [4], in experiment [5] and in [6]. The compound was classed as inactive in [7], in [8], in experiment [9], in [10], in experiment [11] and in experiment [12]. The compound was called inactive in experiment [13], in experiment [14], in [15], in experiment [16], in experiment [17] and in experiment [18]. Besides, in experiment [19], the result was inactive.
Broadly, the AC50 is the midpoint of the concentration-response curve, whichever way the signal moves. Regarding `CCCc1cc(=O)[nH]c(=S)[nH]1`, the outcome in experiment [1], in [2], in experiment [3], in [4], in experiment [5] and in experiment [7] was inactive. Also, the compound was called inactive in experiment [8], in [9], in [10], in experiment [11], in [12] and in experiment [13]. The result in experiment [14], in [16], in experiment [17], in experiment [18] and in experiment [19] was inactive. Besides, the half-maximal activity concentration (AC50) was 63.9 µM (active) in experiment [6] and 4.56 µM (active) in experiment [15].

The record behind these values is PubChem BioAssay (EPA / NIEHS).
